Consider 6 molecules from PubChem BioAssay.

For part of these data: Potency and affinity values are given separately.

One experiment is described as follows: polyglutamine-triggered caspase-3 activation inhibitors, cell-based (AID 1583). To be noted: polyglutamine-induced caspase-3 activation, cell assay; stronger effect = higher value;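 tested at 10 µM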.
Broadly, the inhibition is the relative decrease from the control value, in per cent. For `CC[C@@H](CO)NCCN[C@@H](CC)CO`, the inhibition is -11.7%.

For `O=C(O)CN(CC(=O)O)Cc1cc2c(-c3ccccc3C(=O)O)c3cc(CN(CC(=O)O)CC(=O)O)c(=O)cc-3oc2cc1O`, the inhibition is -215%.

In the case of `CCN(CC)CCOc1ccc2c(c1)C(=O)c1cc(OCCN(CC)CC)ccc1-2`, the inhibition is -90.6%.

`CC(=O)NC(Cc1ccccc1)C(=O)O` (centres undefined): the inhibition was determined as 6.15%.

As to `CC(C)=CCC/C(C)=C/CO`, the inhibition is 23.2%.

Consider `CC(=O)OCC(=O)[C@@]1(O)CCC2C3CCC4=CC(=O)CC[C@]4(C)C3[C@@H](O)C[C@@]21C` (some centres undefined), for which the inhibition amounted to 6.86%.

The nature of another experiment: suppressors of polyQ aggregation in yeast, 75Q-TubU reporter (AID 1593). To be noted: Yeast 75Q polyglutamine aggregation reporter.
In the case of `CC[C@@H](CO)NCCN[C@@H](CC)CO`, the score turned out to be 1.09.

Molecule `O=C(O)CN(CC(=O)O)Cc1cc2c(-c3ccccc3C(=O)O)c3cc(CN(CC(=O)O)CC(=O)O)c(=O)cc-3oc2cc1O` gave a score of 1.05.

`CCN(CC)CCOc1ccc2c(c1)C(=O)c1cc(OCCN(CC)CC)ccc1-2` gave a score of 1.3.

On to `CC(=O)NC(Cc1ccccc1)C(=O)O` (centres undefined), for which the score was 1.35.

Molecule `CC(C)=CCC/C(C)=C/CO` had a score of 1.12.

Molecule `CC(=O)OCC(=O)[C@@]1(O)CCC2C3CCC4=CC(=O)CC[C@]4(C)C3[C@@H](O)C[C@@]21C` (some centres undefined) gave a score of 1.36.

Another experiment is described as follows: rescue of polyQ-huntingtin neuronal dysfunction in worms, whole organism, C. elegans mechanosensory neurons, N-terminal huntingtin (AID 1599). Particulars: touch response, stronger effect = higher value.
As to `CC[C@@H](CO)NCCN[C@@H](CC)CO`, the rescue above control turned out to be 2.87.

Regarding `O=C(O)CN(CC(=O)O)Cc1cc2c(-c3ccccc3C(=O)O)c3cc(CN(CC(=O)O)CC(=O)O)c(=O)cc-3oc2cc1O`, the rescue above control was -5.14.

`CCN(CC)CCOc1ccc2c(c1)C(=O)c1cc(OCCN(CC)CC)ccc1-2` showed a rescue above control of -4.59.

For `CC(=O)NC(Cc1ccccc1)C(=O)O` (centres undefined), the rescue above control stood at 4.38.

Molecule `CC(C)=CCC/C(C)=C/CO` gave a rescue above control of 3.94.

In the case of `CC(=O)OCC(=O)[C@@]1(O)CCC2C3CCC4=CC(=O)CC[C@]4(C)C3[C@@H](O)C[C@@]21C` (some centres undefined), the rescue above control was -8.68.

A short description of the next experiment: inhibitors of mitochondrial cytochrome c release, biochemical, purified mitochondria (AID 1603).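 Further: mouse liver mitochondria challenged with calcium chloride; signal normalized to the plate average as 100%.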 To be noted: stronger effect = lower value.
Consider `CC[C@@H](CO)NCCN[C@@H](CC)CO`, for which the cytochrome c release ratio came to 1.07.

For `O=C(O)CN(CC(=O)O)Cc1cc2c(-c3ccccc3C(=O)O)c3cc(CN(CC(=O)O)CC(=O)O)c(=O)cc-3oc2cc1O`, the cytochrome c release ratio turned out to be 0.86.

For the molecule `CCN(CC)CCOc1ccc2c(c1)C(=O)c1cc(OCCN(CC)CC)ccc1-2`, the cytochrome c release ratio stood at 0.81.

As for `CC(=O)NC(Cc1ccccc1)C(=O)O` (centres undefined), the cytochrome c release ratio came out at 0.42.

As for `CC(C)=CCC/C(C)=C/CO`, the cytochrome c release ratio worked out at 1.17.

Take `CC(=O)OCC(=O)[C@@]1(O)CCC2C3CCC4=CC(=O)CC[C@]4(C)C3[C@@H](O)C[C@@]21C` (some centres undefined): the cytochrome c release ratio is 1.12.
